Laboratory results: PubChem BioAssay (NCATS)
Records with an inconclusive call do not appear. Activity calls are given as the source filed them. Calls follow the shape of the dose curve; as a rule, active = well fitted curve in the direction sought with a large enough effect; inconclusive = small, poorly fitted or top-dose-only effect, or another doubt; inactive = no such curve, though single readings can be large; an effect the other way counts as inactive or inconclusive.

Columns and labels:
HACAT = assay: qHTS assay to identify novel small-molecules to repurpose for Merkel cell carcinoma treatment (AID 1296009); conditions: MCC and control cell lines, CellTiter-Glo viability, 72 h; at 44.8 µM (top of the series) unless noted; also: nearly all actives have a fitted effect of over 60% in size
Outline: (§1)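 Viability readout: ATP luminescence (CellTiter-Glo) after 72 hr drug exposure at 37 degree celsius. Dose-response format was 8 points for NPC and 11 points for MIPE; data normalized to in-plate controls.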

NIH3T3 = assay: as above; conditions: MCC and control cell lines, CellTiter-Glo viability, 72 h; at 44.8 µM (top of the series) unless noted
Outline: as §1

C33A = assay: Primary qHTS to identify gynecologic anti-cancer compounds using libraries of approved drugs and bioactive compounds (AID 1345084); conditions: Gynecologic cancer cell panel viability, ATPlite luminescence, 48 h; series mostly up to 57.5 µM; also: % is scaled to controls: 0 for no effect and ±100 for the full control effect; nearly all actives have a fitted effect of over 55% in size
Outline: (§2)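 Cells, 1,000 per well, plated 16 h, then exposed 48 h at 37 C to compounds. Viability by ATPlite luminescence after 15 min at room temperature.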

CAOV3 = assay: as above; conditions: Gynecologic cancer cell panel viability, ATPlite luminescence, 48 h; series mostly up to 57.5 µM
Outline: as §2

CASKI = assay: as above; conditions: Gynecologic cancer cell panel viability, ATPlite luminescence, 48 h; series mostly up to 57.5 µM
Outline: as §2

Es-2 = assay: as above; conditions: Gynecologic cancer cell panel viability, ATPlite luminescence, 48 h; series mostly up to 57.5 µM
Outline: as §2

HeLa = assay: as above; conditions: Gynecologic cancer cell panel viability, ATPlite luminescence, 48 h; series mostly up to 57.5 µM
Outline: as §2

Hek293T = assay: as above; conditions: Gynecologic cancer cell panel viability, ATPlite luminescence, 48 h, control line for the selectivity index; series mostly up to 57.5 µM
Outline: as §2

JEG-3 = assay: as above; conditions: Gynecologic cancer cell panel viability, ATPlite luminescence, 48 h; series mostly up to 57.5 µM
Outline: as §2

OV90 = assay: as above; conditions: Gynecologic cancer cell panel viability, ATPlite luminescence, 48 h; series mostly up to 57.5 µM
Outline: as §2

PA-1 = assay: as above; conditions: Gynecologic cancer cell panel viability, ATPlite luminescence, 48 h; series mostly up to 57.5 µM
Outline: as §2

SKOV3 = assay: as above; conditions: Gynecologic cancer cell panel viability, ATPlite luminescence, 48 h; series mostly up to 57.5 µM
Outline: as §2

Tov-21-G = assay: as above; conditions: Gynecologic cancer cell panel viability, ATPlite luminescence, 48 h; series mostly up to 57.5 µM
Outline: as §2

Tov112D = assay: as above; conditions: Gynecologic cancer cell panel viability, ATPlite luminescence, 48 h; series mostly up to 57.5 µM
Outline: as §2

Nc1ncnc2c1c(COc1cccc(Cl)c1)nn2C1CCOCC1
inactive: outcome (HACAT) | outcome (NIH3T3) | Potency (C33A) | Potency (CAOV3) | outcome (CASKI) | Potency (Es-2) | Potency (HeLa) | Potency (Hek293T) | Potency (JEG-3) | Potency (OV90) | Potency (PA-1) | Potency (SKOV3) | Potency (Tov-21-G) | Potency (Tov112D)

C=C(CC/C=C(\C)C(=O)O)C1(O)CC=C(C)CC1 (stereo not given)
inactive: outcome (HACAT) | outcome (NIH3T3) | Potency (C33A) | Potency (CAOV3) | outcome (CASKI) | Potency (Es-2) | Potency (HeLa) | Potency (Hek293T) | Potency (JEG-3) | Potency (OV90) | Potency (PA-1) | Potency (SKOV3) | Potency (Tov-21-G) | Potency (Tov112D)

CC(=O)O[C@@H]1[C@@H](O)[C@H](C)O[C@@H](O[C@H]2[C@@H]3C=CO[C@@H](O[C@@H]4O[C@H](CO)[C@@H](O)[C@H](O)[C@H]4OC(C)=O)[C@@H]3[C@@]3(CO)O[C@@H]23)[C@@H]1OC(=O)/C=C/c1ccc(O)cc1
inactive: outcome (HACAT) inactive [at 17.4 µM] | outcome (NIH3T3) inactive [at 17.4 µM] | Potency (C33A) | Potency (CAOV3) | outcome (CASKI) | Potency (Es-2) | Potency (HeLa) | Potency (Hek293T) | Potency (JEG-3) | Potency (OV90) | Potency (PA-1) | Potency (SKOV3) | Potency (Tov-21-G) | Potency (Tov112D)

O=C(c1ccc(Cl)c([N+](=O)[O-])c1)N1CCN(c2ccccc2F)CC1
inactive: outcome (HACAT) | outcome (NIH3T3) | Potency (C33A) | Potency (CAOV3) | outcome (CASKI) | Potency (Es-2) | Potency (HeLa) | Potency (Hek293T) | Potency (JEG-3) | Potency (OV90) | Potency (PA-1) | Potency (SKOV3) | Potency (Tov-21-G) | Potency (Tov112D)

C=C1[C@H]2CCC3[C@]4(C)CCC[C@@](C)(C(=O)O)C4CC[C@]3(C2)[C@H]1OC(C)=O (stereo not given in full)
inactive: outcome (HACAT) | outcome (NIH3T3) | Potency (C33A) | Potency (CAOV3) | outcome (CASKI) | Potency (Es-2) | Potency (HeLa) | Potency (Hek293T) | Potency (JEG-3) | Potency (OV90) | Potency (PA-1) | Potency (SKOV3) | Potency (Tov-21-G) | Potency (Tov112D)

CCC(C)/C=C(C)/C=C/C(=O)C1CCC(O)C(C)(O)C1=O (stereo not given)
inactive: outcome (HACAT) | outcome (NIH3T3) | Potency (C33A) | Potency (CAOV3) | outcome (CASKI) | Potency (Es-2) | Potency (HeLa) | Potency (Hek293T) | Potency (JEG-3) | Potency (OV90) | Potency (PA-1) | Potency (SKOV3) | Potency (Tov-21-G) | Potency (Tov112D)

C=C1CC[C@@]2(OC1)O[C@H]1CC3[C@@H]4CC=C5C[C@H](O[C@H]6OC[C@@H](O)C(O)[C@@H]6O[C@@H]6O[C@@H](C)[C@H](O)[C@@H](O[C@@H]7O[C@H](CO)[C@@H](O)[C@H](O)[C@H]7O)[C@H]6O)C[C@@H](O)[C@]5(C)C4CC[C@]3(C)[C@H]1[C@@H]2C (stereo not given in full)
inactive: outcome (HACAT) inactive [at 9.27 µM] | outcome (NIH3T3) inactive [at 9.27 µM] | activity change, negative = cytotoxicity (C33A) 2.1% [at 11.6 µM] | activity change, negative = cytotoxicity (CAOV3) -11% [at 11.6 µM] | activity change, negative = cytotoxicity (CASKI) -7.31% [at 11.6 µM] | activity change, negative = cytotoxicity (Es-2) -3.81% [at 11.6 µM] | activity change, negative = cytotoxicity (HeLa) 12.1% [at 11.6 µM] | activity change, negative = cytotoxicity (Hek293T) 9.36% [at 11.6 µM] | activity change, negative = cytotoxicity (JEG-3) -8.07% [at 11.6 µM] | activity change, negative = cytotoxicity (OV90) 6.02% [at 11.6 µM] | activity change, negative = cytotoxicity (PA-1) 3.82% [at 11.6 µM] | activity change, negative = cytotoxicity (SKOV3) 0.203% [at 11.6 µM] | activity change, negative = cytotoxicity (Tov-21-G) 7.35% [at 11.6 µM] | activity change, negative = cytotoxicity (Tov112D) 1.29% [at 11.6 µM]

O=C(/C=C/c1ccc(O)cc1)O[C@H]1[C@H](OC2CCCCC2O)O[C@H](CO)[C@@H](O)[C@@H]1O (stereo not given in full)
inactive: outcome (HACAT) inactive [at 17.4 µM] | outcome (NIH3T3) inactive [at 17.4 µM] | Potency (C33A) | Potency (CAOV3) | outcome (CASKI) | Potency (Es-2) | Potency (HeLa) | Potency (Hek293T) | Potency (JEG-3) | Potency (OV90) | Potency (PA-1) | Potency (SKOV3) | Potency (Tov-21-G) | Potency (Tov112D)

COc1ccccc1CN[C@H]1CCCN[C@H]1c1ccccc1
inactive: outcome (HACAT) | outcome (NIH3T3) | Potency (C33A) | Potency (CAOV3) | outcome (CASKI) | Potency (Es-2) | Potency (HeLa) | Potency (Hek293T) | Potency (JEG-3) | Potency (OV90) | Potency (PA-1) | Potency (SKOV3) | Potency (Tov-21-G) | Potency (Tov112D)

COC(=O)C1(C)CCCC2(C)c3ccc(C(C)C)cc3C(O)C(O)C12 (stereo not given)
inactive: outcome (HACAT) | outcome (NIH3T3) | Potency (C33A) | Potency (CAOV3) | outcome (CASKI) | Potency (Es-2) | Potency (HeLa) | Potency (Hek293T) | Potency (JEG-3) | Potency (OV90) | Potency (PA-1) | Potency (SKOV3) | Potency (Tov-21-G) | Potency (Tov112D)
